The supplement of paper PMC3334620
In all, about 33,000 sequences were measured (“E-score (-0.5 to 0.5)”: median about -0.043, highest 2% from about 0.37 on). Only a selection was taken, and the highest values are over-represented in it overall.

Biological target: T1, Upc2 (UniProt Q12151)
T1 sequence: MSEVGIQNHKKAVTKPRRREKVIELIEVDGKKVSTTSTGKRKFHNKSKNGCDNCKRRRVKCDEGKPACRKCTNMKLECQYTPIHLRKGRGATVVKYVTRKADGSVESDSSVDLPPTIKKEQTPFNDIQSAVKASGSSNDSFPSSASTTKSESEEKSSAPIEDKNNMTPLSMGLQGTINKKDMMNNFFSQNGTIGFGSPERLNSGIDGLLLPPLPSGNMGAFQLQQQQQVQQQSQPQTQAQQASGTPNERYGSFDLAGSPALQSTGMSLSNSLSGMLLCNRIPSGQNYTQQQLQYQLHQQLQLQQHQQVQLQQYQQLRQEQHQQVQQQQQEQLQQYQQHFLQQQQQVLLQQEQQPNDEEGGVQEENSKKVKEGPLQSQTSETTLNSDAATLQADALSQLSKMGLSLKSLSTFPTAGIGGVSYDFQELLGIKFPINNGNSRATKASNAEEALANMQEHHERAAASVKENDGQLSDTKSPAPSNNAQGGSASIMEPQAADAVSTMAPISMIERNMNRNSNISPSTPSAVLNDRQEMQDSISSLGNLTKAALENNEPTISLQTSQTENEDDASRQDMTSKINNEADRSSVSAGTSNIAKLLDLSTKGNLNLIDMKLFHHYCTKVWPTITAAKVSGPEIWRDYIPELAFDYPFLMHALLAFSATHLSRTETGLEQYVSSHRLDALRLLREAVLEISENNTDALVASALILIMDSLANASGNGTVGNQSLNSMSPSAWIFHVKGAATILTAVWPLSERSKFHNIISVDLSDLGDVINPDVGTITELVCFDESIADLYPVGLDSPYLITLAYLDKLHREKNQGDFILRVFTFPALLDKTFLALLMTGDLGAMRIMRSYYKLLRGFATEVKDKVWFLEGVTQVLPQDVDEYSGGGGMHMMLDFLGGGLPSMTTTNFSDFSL
Assay: PBM E-score (8-mer binding enrichment) (E-score (-0.5 to 0.5)); higher = stronger / more preferred TF binding
Details: protein concentration: 200 nM; construct: GST-full length
Experimental: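 Universal 'all 10-mer' protein binding microarrays (Agilent AMADID 015681) probed with GST-tagged S. cerevisiae TFs (full-length or DBD) made by in vitro transcription/translation (PURExpress), about 100-200 nM. Bound TF was detected with fluorescent anti-GST. Each ungapped 8-mer (which stands for itself and its reverse complement) is scored by the PBM enrichment score (E-score), a modified Wilcoxon-Mann-Whitney statistic from -0.5 to +0.5, computed with the Universal PBM Analysis Suite. Scale: above 0.35 generally sequence-specific binding.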

| Sequence | PBM E-score |
| --- | --- |
| GACCAATC | -0.117 |
| GAGCAGCA | -0.098 |
| GTCGCTAA | 0.271 |
| TGATCCAA | -0.132 |
| TGTATAAA | 0.156 |
| TCACGAGA | 0.0145 |
| GTCTGGAA | -0.122 |
| TACGATCA | 0.422 |
| CCACGATA | -0.0526 |
| GTGGGTCA | -0.327 |
| CAAGGTGG | -0.0983 |
| GGTCTGAA | 0.0866 |
| GAGGGAAC | -0.0277 |
| ATTCGTGC | -0.094 |
| GCACGACC | -0.2 |
| CTCAACAC | -0.0233 |
| GCCTCCGC | -0.121 |
| ACGTACCC | 0.203 |
| ATTATACG | 0.482 |
| CGTCGTAA | 0.457 |
| CATATACC | -0.0116 |
| GGCGTACA | 0.269 |
| ACCCGTAT | 0.396 |
| GCGTACCA | 0.215 |
| AAACGGGC | 0.395 |

| Sequence | PBM E-score |
| --- | --- |
| ACCGTATC | 0.345 |
| TCCACTCA | -0.17 |
| ATTTATAC | 0.41 |
| CCGAGGCG | 0.129 |
| AGTTTGGA | -0.014 |
| ATGGTACC | -0.257 |
| GGCTCGTA | 0.472 |
| CGTACGTC | 0.338 |
| CAACGAAG | 0.235 |
| ACGAGGTA | 0.382 |
| ATAGTTTG | -0.0286 |
| GTTTACAA | 0.164 |
| ACGTCGTC | 0.206 |
| CTTCTTAA | 0.0092 |
| AGTATAAG | 0.261 |
| CGTTTGGC | 0.409 |
| CTCTCCTA | 0.0887 |
| CGCCCAAG | -0.0616 |
| GGAAGCGA | 0.145 |
| ACGCTAGG | -0.165 |
| TAATACGA | 0.429 |
| GGTAAAAC | 0.0926 |
| ATGGGCCC | -0.0858 |
| AAAATGGC | -0.0658 |
| CTAATGTC | -0.171 |

| Sequence | PBM E-score |
| --- | --- |
| CGGTATAG | 0.225 |
| GGGAGGAA | -0.119 |
| ACGTACCA | 0.255 |
| ATTCGTTG | 0.215 |
| GCAAACAC | -0.00637 |
| TAAGGCCA | -0.013 |
| TCTCTCCA | -0.118 |
| CTTCATCC | -0.177 |
| GATCGTGC | 0.0519 |
| CGTCGATA | -0.028 |
| ACCGAGGT | 0.169 |
| AGTGTACG | 0.417 |
| AGTTGTTC | 0.127 |
| ATGATCCG | -0.0506 |
| TGTATCAA | -0.0549 |
| GGGAACCA | -0.165 |
| CGTCGTCA | 0.055 |
| ACGATACT | 0.313 |
| CAACGGGG | -0.0318 |
| AAACGGCC | 0.359 |
| GGTCGTGA | -0.0444 |
| AACGAGCG | 0.442 |
| ACGAGGGC | 0.388 |
| ACTTCAGC | -0.178 |
| AATACGCC | 0.00457 |

| Sequence | PBM E-score |
| --- | --- |
| GATTCGTA | 0.438 |
| GCGCTCCA | -0.195 |
| CGTACCTC | 0.361 |
| GGCGTTTA | 0.378 |
| CATAAACG | 0.462 |
| CAATACGA | 0.419 |
| ACGAGCCG | 0.371 |
| CCGCTGGC | -0.258 |
| CCGATACA | 0.159 |
| AACATCAT | -0.094 |
| ACATTCGG | 0.0333 |
| CTCCTATA | -0.0688 |
| AATCTGAC | -0.119 |
| CCAGGATA | 0.0403 |
| GTTGTTTA | 0.0127 |
| CGCTCAGA | 0.121 |
| CCAAGAAG | -0.227 |
| CGGTCACA | 0.0569 |
| AACGACCA | 0.405 |
| CGCTCGTC | 0.127 |
| CGTACGGA | 0.382 |
| ACCGACCG | 0.13 |
| AATACGTG | 0.155 |
| GCAAACAA | 0.00753 |
| CGTACGGC | 0.381 |

| Sequence | PBM E-score |
| --- | --- |
| CTCGTCGC | 0.0828 |
| CCTCTCAG | -0.352 |
| CGGTTCAC | -0.117 |
| ACGACGCA | 0.389 |
| CACGATGC | 0.0841 |
| CTTCGTAA | 0.427 |
| CGGGTACC | -0.158 |
| GCACGAAC | 0.25 |
| TATCGTGA | 0.0236 |
| AGTGCCAT | -0.133 |
| ACCGAAGT | 0.147 |
| GCAGTAGC | -0.174 |
| CACGAGGA | 0.0675 |
| ACACGAAC | 0.216 |
| CAAATAGA | -0.0516 |
| CGGGGTCA | 0.117 |
| CGTTCATC | 0.353 |
| AAGGACAT | 0.0482 |
| CCGTCGCG | 0.132 |
| GAGTGAGA | -0.214 |
| AGTCGTAG | 0.291 |
| AGGTTACG | 0.221 |
| AACGAAGT | 0.415 |
| CGCGTAGA | 0.165 |
| ACCTCAGT | -0.0386 |

| Sequence | PBM E-score |
| --- | --- |
| GGTACCCA | -0.0644 |
| ACACGATA | 0.15 |
| CTGTTGGC | -0.209 |
| CGTATGAG | 0.415 |
| AGTCCAAT | -0.149 |
| CGAGATGA | 0.233 |
| AATCGTCT | 0.0582 |
| AGGTCGTA | 0.451 |
| CCACGAAA | -0.0902 |
| CTTTCGTC | -0.043 |
| AGCGCTTG | -0.188 |
| ACCGATCC | -0.0521 |
| CGTTAAGC | 0.432 |
| CAATCGTC | -0.144 |
| TCGTATCA | 0.463 |
| AGTAAAAG | 0.168 |
| GTCCACAA | -0.215 |
| AAGAACGT | 0.108 |
| GCCTCGTA | 0.473 |
| CAGACCAG | -0.0598 |
| TGACGAAA | 0.00712 |
| ACAACGAC | 0.258 |
| ACAGTAGA | -0.0149 |
| AGTATACT | 0.242 |
| ACCGATGA | 0.0812 |

| Sequence | PBM E-score |
| --- | --- |
| TAGAATGA | -0.263 |
| GTGAATAA | -0.0516 |
| CTATTGAC | -0.166 |
| ATCCCGTG | 0.0975 |
| ATAGGGAT | -0.0755 |
| CCGTTCAC | 0.291 |
| AGACGGCA | -0.162 |
| GAATCGTA | 0.387 |
| AGCGTACG | 0.354 |
| GATGATAC | 0.0998 |
| GTAGTAGA | -0.0548 |
| AGTTTAAC | 0.174 |
| AACCGGTT | 0.107 |
| AAGAACGG | 0.0306 |
| ACTTAACG | 0.339 |
| CTTCACGC | 0.0017 |
| ACTCAGTA | 0.18 |
| AGGGGTCC | -0.168 |
| AACGACTA | 0.379 |
| CACGAAAG | -0.0189 |
| TAACGAAA | 0.334 |
| CACGATAA | 0.074 |
